In PubChem BioAssay AID743332 (Broad Institute, 2014):
Entries with a potency or affinity are not part of this list. Activity calls are given as the source filed them.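 The calls were made as follows: active = at least 35% decrease in signal relative to neutral control well mean; inactive = the rest, opposite-direction activity included.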

Biological target: Caspase-6 (Homo sapiens) (UniProt P55212)
Test: inhibition of CASP6 peptide cleavage – biochemical, VEID-R110 fluorescence, dry powder retest, dose response (AID 743332)
Details: purified caspase-6, Z-VEID-R110 cleavage fluorescence; series mostly up to 35 µM; activity change, negative = inhibition: at the top concentration

Chain of Caspase-6 (Homo sapiens) (P55212 24-179 limits assumed): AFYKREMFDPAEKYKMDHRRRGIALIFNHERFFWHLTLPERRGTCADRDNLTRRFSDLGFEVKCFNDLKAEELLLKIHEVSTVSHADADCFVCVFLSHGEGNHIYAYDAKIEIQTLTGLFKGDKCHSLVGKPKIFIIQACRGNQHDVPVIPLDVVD
Chain of Caspase-6 (Homo sapiens) (P55212 194-293 limits assumed): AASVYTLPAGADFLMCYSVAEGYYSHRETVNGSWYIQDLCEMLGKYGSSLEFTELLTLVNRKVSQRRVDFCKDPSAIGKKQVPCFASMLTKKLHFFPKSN

Activity change, negative = inhibition, inactive:
Cc1ccc(C(=O)N2CCN(S(=O)(=O)c3ccccc3)CC2)o1 0.801%, O=C(c1ccc(F)cc1)N1CCCN(S(=O)(=O)c2ccc(F)cc2)CC1 5%, O=S(=O)(c1ccccc1)N1CCN(Cc2ccccc2)CC1 1.29%, Cc1ccc(C(=O)N2CCN(S(=O)(=O)c3ccccc3)CC2)cc1 4.95%, Cc1ccc(C(=O)N2CCCN(S(=O)(=O)c3ccc(C)cc3)CC2)cc1 9.58%, CC(=O)Nc1ccc(S(=O)(=O)N2CCN(C(=O)c3ccc(C)cc3)CC2)cc1 5.54%, Cc1ccc(S(=O)(=O)N2CCCN(C(=O)c3ccoc3)CC2)cc1 1%, O=C(c1cccnc1)N1CCN(S(=O)(=O)c2cccnc2)CC1 8.03%, O=C(C1COc2ccccc2O1)N1CCN(S(=O)(=O)c2ccccc2)CC1 (stereo not given) -3.24%, O=C(c1ccc2c(c1)OCCO2)N1CCN(S(=O)(=O)c2ccccc2)CC1 6.42%, CC(=O)N1CCCc2cc(S(=O)(=O)N3CCN(C(=O)C4COc5ccccc5O4)CC3)ccc21 (stereo not given) 12%, O=C(c1ccccc1)N1CCN(S(=O)(=O)c2cccnc2)CC1 5.36%, O=C(c1cccs1)N1CCN(S(=O)(=O)c2ccccc2)CC1 0.185%, O=C(c1ccccc1)N1CCCC(NS(=O)(=O)c2ccccc2)C1 (stereo not given) 7.3%, O=C(c1ccoc1)N1CCN(S(=O)(=O)c2cccnc2)CC1 5.59%, O=C(c1ccccc1)N1CCN(S(=O)(=O)c2ccc(Cl)cc2)CC1 3.42%, Cc1ccc(S(=O)(=O)N2CCN(C(=O)c3ccccc3)CC2)cc1 8.23%, CC(=O)Nc1ccc(S(=O)(=O)N2CCN(C(=O)c3ccccc3)CC2)cc1 10.7%, Cc1ccc(S(=O)(=O)N2CCN(C(=O)c3ccco3)CC2)cc1 3.21%, Cc1ccc(C(=O)N2CCN(S(=O)(=O)c3ccc(C)cc3)CC2)cc1 4.57%, O=C(c1ccccn1)N1CCN(S(=O)(=O)c2ccccc2)CC1 5.53%, [O-][n+]1c2c(nn1-c1ccccc1)-c1nonc1CC2 4.39%, Cc1ccc(S(=O)(=O)N2CCN(C(=O)C3COc4ccccc4O3)CC2)cc1 (stereo not given) 5.54%, [O-][n+]1c2c(nn1-c1ccccc1Cl)-c1nonc1CC2 4.6%, O=C(C1COc2ccccc2O1)N1CCN(S(=O)(=O)c2ccccc2F)CC1 (stereo not given) -2.1%, COc1ccc(C(=O)N2CCN(S(=O)(=O)c3ccccc3)CC2)cc1 20.3%, Cc1cccc(C(=O)N2CCCN(S(=O)(=O)c3ccc4c(c3)OCCO4)CC2)c1 25%, Cc1ccc(C(=O)N2CCN(S(=O)(=O)c3ccc4c(c3)OCCO4)CC2)cc1 -11%, COc1ccc(S(=O)(=O)N2CCN(C(=O)c3ccccc3)CC2)cc1 1.2%, CC(=O)Nc1ccc(C(=O)N2CCN(S(=O)(=O)c3ccc(C)cc3)CC2)cc1 -10.9%
